Laboratory results taken from PubChem BioAssay (NCATS).
Inconclusive results are not listed. Unmarked numbers belong to inactive results. Active and inactive are the calls of the source. The call rests on the fitted dose curve; in most records, active means well fitted activation curve with a large enough effect; inconclusive means small, poorly fitted or top-dose-only effect; inactive means no such curve, though single readings can be large or run the other way.

Test: qHTS for Activators of Parkin Expression: LOPAC Validation Assay (FLuc Reporter) (AID 720573;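 on activation: 0% = DMSO and 100% = positive control compounds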)
Conditions: Cell line, PRKN promoter firefly luciferase reporter; series mostly up to 46.1 µM; activation: at the top concentration
Outline: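 Neuronal cell line stably expressing FLuc/NLuc coincidence reporter under the Parkin promoter, 1,500 cells/well, dosed 24 h after seeding in 7-point series for 24 h at 37 C. FLuc luminescence read; normalized to DMSO and positive control (100%).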
Potency means the concentration at half of the fitted maximal effect.

SMILES	activation [%]	Potency
Nc1ccc(CCNc2ncnc3c2ncn3C2OC(CO)C(O)C2O)cc1 (stereo not drawn)	-5.19	
CCCCCCN(CCCCCC)C(=O)Cc1c(-c2ccc(F)cc2)[nH]c2ccccc12	-14.5	
N[C@H](C(=O)O)[C@H](O)C(=O)O	-2.77	
CNc1ncnc2c1ncn2[C@H]1C[C@H](OP(=O)(O)O)[C@@H](COP(=O)(O)O)O1	-0.916	
O=c1[nH]ccc2c(O)cccc12	3.9	
O=C1Cc2c([nH]c3ccc(Br)cc23)-c2ccccc2N1		2.59 µM (active)
C=C1C(=O)O[C@@H]2[C@H]3O[C@]3(C)CCC=C(C)CC[C@@H]12	-49.3	
N#CC(C#N)=C(N)/C(C#N)=C/c1ccc(O)cc1	-1.82	
CC[C@H](NC(=O)c1c(C)c(-c2ccccc2)nc2ccccc12)c1ccccc1	-13.7	
C[C@H](O)C(=O)C1=Nc2c(nc(N)[nH]c2=O)NC1	-9.89	
CCN1C(=O)C=CC1=O	-5.58	
CNCCc1cnc(CCC(c2ccccc2)c2ccccc2)[nH]1	0.772	
COc1cc(C(O)CO)ccc1O (stereo not drawn)	-6.26	
NC1C=CC=C(C(=O)O)C1 (stereo not drawn)	-4.94	
O=C(O)/C=C/c1cnc[nH]1	0.824	
CN1CCC2(CCN3CCc4c(oc5ccccc45)C3C2)N(C)C1=O (stereo not drawn)	-1.03	
CN1Cc2sccc2C(c2ccc(O)c(O)c2)C1 (stereo not drawn)	21.1	
C=C1C[C@@]23CC[C@H]4[C@@](C)(CCC[C@@]4(C)C(=O)O)[C@@H]2CC[C@]1(O)C3	-9.59	
Cc1nc2n(c(=O)c1CCN1CCC(c3noc4cc(F)ccc34)CC1)CCCC2O (stereo not drawn)	-14.5	

SMILES	activation [%]	Potency
[N-]=[N+]=Nc1ccc(C(=O)CSC[C@H](NC(=O)CC[C@H](N)C(=O)O)C(=O)NCC(=O)O)cc1	-4.2	
N#Cc1cc2nc(O)c(O)nc2cc1[N+](=O)[O-]	-9.53	
NOCC(=O)O	-2.88	
c1ccc(C(NCCNC(c2ccccc2)c2ccccc2)c2ccccc2)cc1	3.85	
Cc1cc(Cn2cnc3c2C[C@@H](C(=O)O)N(C(=O)C(c2ccccc2)c2ccccc2)C3)ccc1N	3.8	
N[C@H](C(=O)O)[C@H]1C[C@@H]1C(=O)O	-4	
CCN(CC)CCCCCCCCOC(=O)c1cc(OC)c(OC)c(OC)c1	-1.21	
Nc1ncnc2c1nc(Br)n2C1OC2COP(=O)(O)O[C@@H]2C1O (stereo partly drawn)	3.62	
COc1cc(C(O)C(=O)O)ccc1O (stereo not drawn)	-6.79	
CC(C)C[C@H](NC(=O)C1OC1C(=O)O)C(=O)NCCCCN=C(N)N (stereo partly drawn)	-9.83	
COCc1nc2c([nH]1)c(=O)n(C)c(=O)n2CC(C)C	-2.82	
CC(=O)NCCc1c[nH]c2ccc(O)cc12	-9.28	
N[C@@H](Cc1ccc(F)cc1)C(=O)O	-1.42	
NC1CCN(O)C1=O (stereo not drawn)	-6.59	
NC(C(=O)N[C@@H]1C(=O)N2C(C(=O)O)=C(Cl)CS[C@H]12)c1ccccc1 (stereo partly drawn)	-2.99	
O=C1C2C=CC=CC2=NC(=S)N1CCN1CCC(=C(c2ccc(F)cc2)c2ccc(F)cc2)CC1 (stereo not drawn)	0.907	
OCC1NCC(O)C(O)C1O (stereo not drawn)	-9.33	
CSC(N)=NCCC[C@H](N)C(=O)O	-2.63	
CC1C(=O)N(C)C(=O)c2nc[nH]c21 (stereo not drawn)	-4.63	
